# Only some compounds are listed: those with a hit (about 2.5% of all), similar ones and a draw of the others.
# p97 inhibitor: blocks human p97 ATPase activity; P55072; recombinant p97 ATPase, Kinase-Glo ATP luminescence, 3 h; inhibition, % at 8 µM; 220,000 compounds, 0.42% hits; AID 1481; in the data active means inhibition above about 15%;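 further: 0% = DMSO vehicle and 100% = wells lacking enzyme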
# Target sequence (P55072 whole entry, looked up): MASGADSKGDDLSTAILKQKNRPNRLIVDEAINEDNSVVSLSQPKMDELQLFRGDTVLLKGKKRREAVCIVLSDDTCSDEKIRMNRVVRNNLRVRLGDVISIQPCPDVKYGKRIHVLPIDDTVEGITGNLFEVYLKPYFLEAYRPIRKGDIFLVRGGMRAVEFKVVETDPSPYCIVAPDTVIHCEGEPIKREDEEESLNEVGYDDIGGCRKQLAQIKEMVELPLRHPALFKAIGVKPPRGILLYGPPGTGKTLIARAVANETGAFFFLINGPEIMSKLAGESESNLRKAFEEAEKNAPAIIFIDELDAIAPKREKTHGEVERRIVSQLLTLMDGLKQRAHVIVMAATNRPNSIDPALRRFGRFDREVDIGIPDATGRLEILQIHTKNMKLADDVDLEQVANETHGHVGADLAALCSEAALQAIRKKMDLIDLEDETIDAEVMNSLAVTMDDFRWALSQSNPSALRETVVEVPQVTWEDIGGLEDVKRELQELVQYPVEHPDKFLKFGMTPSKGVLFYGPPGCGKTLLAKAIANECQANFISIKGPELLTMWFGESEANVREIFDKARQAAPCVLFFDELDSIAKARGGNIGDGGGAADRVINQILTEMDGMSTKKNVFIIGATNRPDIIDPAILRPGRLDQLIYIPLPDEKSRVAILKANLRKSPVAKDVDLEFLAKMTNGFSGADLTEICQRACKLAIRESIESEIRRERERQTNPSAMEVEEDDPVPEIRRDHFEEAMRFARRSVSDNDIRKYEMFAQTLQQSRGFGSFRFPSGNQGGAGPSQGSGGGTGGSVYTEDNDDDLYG
# PHOSPHO1 block: PHOSPHO1 (human) inhibition. Q8TCT1. inhibition, % at 13.3 µM. AID 1565. recombinant PHOSPHO1, absorbance phosphatase assay. 290,000 compounds, 1.1% hits; in the data active means inhibition above about 60%
# HDAC3 inhib: inhibitors of human histone deacetylase 3. O15379. recombinant HDAC3, fluorogenic peptide/trypsin coupled, fluorescence. 320,000 compounds, 0.15% hits. inhibition, % at 8.3 µM; in the data active means inhibition above about 26%, passing the limit was not always enough
# UBC9 SUMO inh: inhibitors of human SUMOylation (UBC9) | AID 2006 | inhibition, % at 35 µM | HTRF SUMOylation assay, SAE1/SAE2 + UBC9, in vitro | 290,000 compounds, 0.36% hits; in the data active means inhibition above about 50%, passing the limit was not always enough
# G6PDH counter: L. mesenteroides G6PDH inhibition counter-screen; Purified L. mesenteroides G6PDH, diaphorase/resazurin coupled fluorescence, 45 min; inhibition, % at 5 µM; 200,000 compounds, 0.12% hits; AID 1020; in the data active means inhibition above about 50%
# PfM18AAP inh-1: PfM18AAP enzyme inhibition. recombinant PfM18AAP, H-Glu-NHMec fluorogenic cleavage. inhibition, % at 7.35 µM. 290,000 compounds, 1.2% hits. AID 1822;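 active means inhibition above the campaign mean inhibition over all tested compounds plus 3 SD, cut at about 28% in these data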;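 further: 0% = plate median of test compound wells and 100% = 2 mM ZnCl2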
# PfM18AAP inh-2: confirmation of Plasmodium falciparum M18 aspartyl aminopeptidase inhibitors | shares compounds with PfM18AAP inh-1 | inhibition, % at 7.35 µM | recombinant PfM18AAP, H-Glu-NHMec fluorogenic cleavage | 2,400 compounds, 28% hits | AID 2170;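 active means mean inhibition over replicate wells above the hit cutoff set for the earlier primary screen, cut at about 29% in these data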;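 further: 0% = median of test compound wells and 100% = 2 mM ZnCl2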
# CTSL1 confirm: Cathepsin L (human) inhibition, confirmation | shares compounds with PfM18AAP inh-1 | purified cathepsin L1, Z-Leu-Arg-MCA fluorescence | 2,400 tested, under 10 active | inhibition, % at 5.96 µM;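 active means average inhibition across replicates above the hit cutoff set in the earlier primary screen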;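 further: 0% = median of test compound wells and 100% = Z-Phe-Ala-diazomethylketone 1 µM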
# * = called active by the depositor; . = not tested or not shown.
SMILES,p97 inhibitor,PHOSPHO1 block,HDAC3 inhib,UBC9 SUMO inh,G6PDH counter,PfM18AAP inh-1,PfM18AAP inh-2,CTSL1 confirm
CC(C)c1cc2c(c(O)c1O)[C@@]13CCCC(C)(C)C1CC2OC3=O (some centres undefined),.,-127,2,15,.,68*,48*,-4
Nc1c(/C=C2/C=CC(=O)C(O)=C2)c(=O)nc2sc(CC(=O)N3CCCC3)nn12,.,40,8,6,.,63*,43*,-2
O=C1CCCC2=C1C(c1ccc(Br)cc1)c1c([nH]c(=S)[nH]c1=O)N2 (centres undefined),-1,38,19,9,-27,16,.,.
O=C(CN1c2cccc3cccc(c23)S1(=O)=O)Nc1ccc(F)c(F)c1F,.,.,-3,.,.,.,.,.
COc1cc(OC)c(-c2c3cc(O)c(=O)cc-3oc3cc(O)c(O)cc23)cc1OC,4,-12,3,80*,14,44*,26,-1
O=C1CC(N2CCN(c3ccc(O)cc3)CC2)C(=O)N1c1ccc2c(c1)OCO2 (centres undefined),6,30,13,16,16,32*,-16,0
Cc1ccc(C2C=C(c3ccccc3OC(F)F)Nc3ncnn32)cc1 (centres undefined),-5,-14,-6,20,-14,3,.,.
CN(C)C(CNC(=O)C1CCN(C(=O)/C=C/c2ccccc2)CC1)c1ccccc1 (centres undefined),.,28,5,12,.,-2,.,.
COc1cccc(NC(=O)C(OC(=O)/C=C/c2ccc3c(c2)OCO3)c2ccccc2)c1 (centres undefined),-5,-9,1,12,-1,32*,-38,-7
CCOc1cc(CNc2ccc(O)cc2)cc(Br)c1OCc1ccccc1F,8,14,0,46,-14,14,.,.
O=C(O)Cc1sc(Nc2ccc(Cl)cc2)nc1-c1cccs1,-5,-91,.,-3,3,33*,-30,1
NC(=S)NNC(=O)COc1ccccc1O,-1,-12,1,-6,.,37*,39*,-2
COc1ccc(NC(=O)c2ccc3c(c2)NC(=O)CS3)cc1S(=O)(=O)Nc1ccc(Br)cc1,-8,-50,-1,-2,8,32*,13,5
CCOc1ccc(C2/C(=C(\O)c3ccc4c(c3)OCCO4)C(=O)C(=O)N2CCN2CCOCC2)cc1OC (centres undefined),.,26,5,-6,.,15,.,.
Cc1cc(C)c(C(=O)COC(=O)c2cc([N+](=O)[O-])ccc2N2CCOCC2)cc1C,.,.,9,.,.,.,.,.
Nc1nc(-c2ccco2)c(-c2ccco2)s1,20*,88*,-5,70,8,38*,-49,-4
Cc1ccc(NC(=O)NNC(=O)c2cccs2)cc1,9,0,1,14,-4,51*,27,3
CC(C)(C)c1cc[n+](-c2[nH]c(=O)sc2/C=N/NC([S-])=Nc2ccccc2)cc1,2,-28,2,4,.,35*,5,3
CCNC(=S)NNc1nncc2ccccc12,3,-133,2,3,4,36*,11,2
S=C(CN1CCCC1=S)N1CCOCC1,.,.,-1,.,.,.,.,.
COCCOC(=O)c1c(C)n(C)c2ccc(OC(=O)c3c(OC)cccc3OC)cc12,.,-103,-6,-27,.,36*,-13,-7
CCCOc1ccc(C(=O)Nc2ccc(N(C)C)cc2)cc1,-2,11,-3,0,1,-10,.,.
O=C(Nc1ccc(C(F)(F)F)cc1)C1CCN(c2cnccn2)CC1,.,18,4,-3,.,0,.,.
Cc1cccc(CN2CCN(C(C)C(=O)NC(C)c3ccccc3)CC2)c1 (centres undefined),.,15,1,21,.,3,.,.
CCn1c(C)nc2cc(C(=O)NNC(=S)NC(=O)c3ccc(OC)cc3)ccc21,1,-2,2,-78,-4,-4,.,.
O=C(O)c1csc(N/N=C/c2ccc(Br)cc2)n1,1,11,.,10,14,33*,-42,1
CCN(CCCNC(=O)CCNC(=O)Cn1cnc2ccccc2c1=O)c1cccc(C)c1,4,7,1,6,8,53*,-25,-2
COc1ccc(N(CC(=O)Nc2ccccc2OC)S(=O)(=O)c2ccc(NC(C)=O)cc2)cc1,.,39,-1,-10,.,-21,.,.

# Screens (PubChem BioAssay)
